Several values for one entry are separate records, joined by “and”; a condition that tells them apart may be missing. Equal values may be shown once. Among all 5,500 compounds or so, about 2,000 (36%) were called active. About 18% were inconclusive and are not listed. Rule as the data show it: active = normalized growth mostly below about 0.91 (no sharp cut-off); inconclusive = no clear call, values can overlap the other calls; inactive = mostly above about 0.92. Some of the results follow.
Test: chemical genetic growth profiling, strain panel (AID 1159580);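 also: tested at 20 µM; growth read once vehicle control cultures reached saturation at 30 °C; 1 = growth at the plate median or of vehicle wells; lower values mean less growth of the strain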
Conditions: S. cerevisiae deletion strains, growth OD

Measured: normalized growth

c1ccc(CC2=NCCN2)cc1
active: locus YCL029C, strain bik1, stronger effect = lower value 0.887 | locus YDL185W, strain tfp1, stronger effect = lower value 0.816 | locus YDR101C, strain arx1, stronger effect = lower value 0.903 | locus YDR318W, strain mcm21, stronger effect = lower value 0.893 | locus YDR388W, stronger effect = lower value 0.923 | locus YDR502C, strain sam2, stronger effect = lower value 0.91 | locus YER155C, strain BEM2, stronger effect = lower value 0.891 | locus YGL078C, strain dbp3, stronger effect = lower value 0.806 | locus YHR079C, strain IRE1 (second series), stronger effect = lower value 0.865 | locus YHR094C, strain hxt1, stronger effect = lower value 0.9 | locus YHR200W, strain rpn10, stronger effect = lower value 0.91 | locus YIL125W, strain kgd1, stronger effect = lower value 0.787 | locus YIR030C, strain dcg1, stronger effect = lower value 0.899 | locus YJL168C, strain set2, stronger effect = lower value 0.915
inactive: locus YAL013W, strain DEP1, stronger effect = lower value 1.01 | locus YAL021C, strain ccr4, stronger effect = lower value 1.01 | locus YAL026C, strain drs2, stronger effect = lower value 1.03 | locus YAL030W, strain snc1, stronger effect = lower value 1.01 | locus YBL061C, strain skt5, stronger effect = lower value 1.01 | locus YBR009C, strain hhf1, stronger effect = lower value 0.998 | locus YBR021W, strain FUR4, stronger effect = lower value 0.861 | locus YBR023C, strain chs3, stronger effect = lower value 1.01 | locus YBR171W, strain sec66, stronger effect = lower value 1.03 | locus YBR229C, strain ROT2, stronger effect = lower value 0.983 | locus YBR231C, strain swc5, stronger effect = lower value 1.01 | locus YBR279W, strain paf1, stronger effect = lower value 1.01 | locus YCL011C, strain gbp2, stronger effect = lower value 1.02 | locus YCL016C, strain dcc1, stronger effect = lower value 1 | locus YCL061C, strain MRC1, stronger effect = lower value 1.02 | locus YCL069W, strain vba3, stronger effect = lower value 1.03 | locus YCR088W, strain abp1, stronger effect = lower value 1.01 | locus YDL005C, strain med2, stronger effect = lower value 1.02 | locus YDL035C, strain GPR1, stronger effect = lower value 0.963 | locus YDL040C, strain nat1, stronger effect = lower value 1 | locus YDL074C, strain BRE1, stronger effect = lower value 1 | locus YDL101C, strain DUN1, stronger effect = lower value 0.987 | locus YDL134C, strain PPH21, stronger effect = lower value 0.99 | locus YDL192W, strain arf1, stronger effect = lower value 0.952 | locus YDR001C, strain nth1, stronger effect = lower value 1.01 | locus YDR069C, strain doa4, stronger effect = lower value 1 | locus YDR137W, strain rgp1, stronger effect = lower value 1.03 | locus YDR150W, strain NUM1, stronger effect = lower value 0.983 | locus YDR159W, strain sac3, stronger effect = lower value 0.977 | locus YDR162C, strain NBP2, stronger effect = lower value 0.967 | locus YDR195W, strain ref2 1.02 | locus YDR297W, strain sur2, stronger effect = lower value 1.01 | locus YDR334W, strain swr1, stronger effect = lower value 1.02 | locus YDR335W, strain msn5, stronger effect = lower value 1 | locus YDR392W, strain spt3, stronger effect = lower value 0.933 | locus YEL003W, strain gim4, stronger effect = lower value 1.01 | locus YEL037C, strain rad23, stronger effect = lower value 1.02 | locus YEL061C, strain CIN8 (second series), stronger effect = lower value 1.01 | locus YEL061C, strain CIN8, stronger effect = lower value 0.987 | locus YER015W, strain faa2, stronger effect = lower value 1.01 | locus YER016W, strain bim1, stronger effect = lower value 1.04 | locus YER110C, stronger effect = lower value 0.929 | locus YER111C, strain swi4, stronger effect = lower value 1.02 | locus YER155C, strain BEM2 (second series), stronger effect = lower value 1.02 | locus YER167W, strain BCK2, stronger effect = lower value 0.939 | locus YFR010W, strain ubp6, stronger effect = lower value 1.01 | locus YGL086W, strain mad1, stronger effect = lower value 0.955 | locus YGL167C, strain pmr1, stronger effect = lower value 1.02 | locus YGL173C, strain kem1, stronger effect = lower value 0.998 | locus YGL227W, strain vid30, stronger effect = lower value 1.03 | locus YGL240W, strain doc1, stronger effect = lower value 0.97 | locus YGL248W, strain PDE1, stronger effect = lower value 0.996 | locus YGL253W, strain hxk2, stronger effect = lower value 1.01 | locus YGR078C, strain PAC10, stronger effect = lower value 0.988 | locus YGR135W, strain pre9, stronger effect = lower value 0.937 | locus YGR229C, strain SMI1, stronger effect = lower value 1.01 | locus YGR252W, strain gcn5, stronger effect = lower value 0.898 | locus YHR013C, strain ard1, stronger effect = lower value 1.02 | locus YHR027C, strain rpn1, stronger effect = lower value 1.02 | locus YHR030C, strain SLT2, stronger effect = lower value 0.976 and 0.967 | locus YHR079C, strain IRE1, stronger effect = lower value 0.961 | locus YHR129C, strain ARP1, stronger effect = lower value 0.958 | locus YHR142W, strain chs7, stronger effect = lower value 1.02 | locus YIL066C, strain RNR3, stronger effect = lower value 0.987 | locus YIL073C, strain SPO22, stronger effect = lower value 1.01 | locus YJL092W, strain hpr5, stronger effect = lower value 1.01 | locus YJL095W, strain BCK1 (second series), stronger effect = lower value 1.01 | locus YJL095W, strain BCK1, stronger effect = lower value 1.01 and 0.968 | locus YJL115W, strain asf1, stronger effect = lower value 1.02 | locus YJL129C, strain trk1, stronger effect = lower value 1.03 | locus YJL134W, strain LCB3, stronger effect = lower value 0.969 | locus YJL154C, strain vps35, stronger effect = lower value 1.01 | locus YJL164C, strain tpk1, stronger effect = lower value 1.02 | locus YJL166W, strain qcr8, stronger effect = lower value 1.03 | locus YJL187C, strain SWE1 (second series), stronger effect = lower value 0.988 | locus YJL187C, strain SWE1, stronger effect = lower value 1.02 | locus YJR043C, strain POL32, stronger effect = lower value 0.939 | locus YJR066W, strain TOR1, stronger effect = lower value 0.935

Source: PubChem BioAssay AID1159580 (chemical genetic matrix, 2015)
